Where “and” joins values, the source holds several entries; their conditions need not be identical. Equal entries are not always repeated. Structures can show the parent of a compound that is named as a salt.
The molecules below were run on HeLa (assay: nuclear count per well, robust Z-score vs DMSO; higher = more cells (less toxicity)). Conditions: 10 µM; 6 h.
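Further: Hoechst-stained nuclei counted by automated confocal imaging of four fields per well in 384-well plates, with the robust Z-score based on the per-plate DMSO median and robust SD.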

SMILES	nuclear count per well
COC(=O)C[C@H](NC(=O)[C@H](C)NC(=O)[C@@H](NC(=O)OCc1ccccc1)C(C)C)C(=O)CF	0.576 and 0.906
NC(=S)c1ccccc1 [Thiobenzamide]	-0.0414
CC(C)OC(=O)CCC/C=C\C[C@@H]1[C@@H](/C=C/[C@@H](O)COc2cccc(C(F)(F)F)c2)[C@H](O)C[C@@H]1O [Travoprost]	-0.812
C[C@@H]1NC(=O)[C@@H](N)CNC(=O)[C@H](C2CCNC(=N)N2)NC(=O)/C(=C/NC(N)=O)NC(=O)[C@H](CNC(=O)CC(N)CCCN)NC1=O.N=C1NCC[C@H]([C@@H]2NC(=O)/C(=C/NC(N)=O)NC(=O)[C@H](CNC(=O)C[C@@H](N)CCCN)NC(=O)[C@H](CO)NC(=O)[C@@H](N)CNC2=O)N1 [Capreomycin Disulfate]	2.37
NCCc1ccc(O)c(O)c1	0.526
CCOc1ccccc1OCCN[C@H](C)Cc1ccc(OC)c(S(N)(=O)=O)c1	0.0182
CCCCc1oc2ccccc2c1C(=O)c1cc(I)c(OCCN(CC)CC)c(I)c1 [Amiodarone hydrochloride]	-0.0773
COc1ccc(C[C@@H]2c3cc(OC)c(OC)cc3CC[N@+]2(C)CCC(=O)OCCCCCOC(=O)CC[N@@+]2(C)CCc3cc(OC)c(OC)cc3[C@H]2Cc2ccc(OC)c(OC)c2)cc1OC [Cisatracurium Besylate]	0.507
COc1cc(Br)c(Nc2nc(-c3c(C)nc4ncccn34)cs2)c(Br)c1	-2.28
CCOC(=O)c1ncn2c1CN(C)C(=O)c1cc(F)ccc1-2 [Flumazenil]	-0.752
CCCCCCCCCCCCCCC[C@@H](O)[C@@H](N)CO [Dihydrosphingosine]	0.706
COc1cc2nc(N3CCN(C(=O)c4ccco4)CC3)nc(N)c2cc1OC	-0.0626
CCCCC[C@H](O)/C=C/[C@H]1[C@H](O)CC(=O)[C@@H]1C/C=C\CCCC(=O)O [Dinoprostone]	-0.453
O=C(O)c1cc(/N=N/c2ccc(S(=O)(=O)Nc3ccccn3)cc2)ccc1O [Sulfasalazine]	-0.796
CC(C)(O/N=C(\C(=O)N[C@@H]1C(=O)N2C(C(=O)[O-])=C(C[n+]3ccccc3)CS[C@H]12)c1csc(N)n1)C(=O)O [Ceftazidime]	0.671
O=c1oc2ccccc2c(O)c1Cc1c(O)c2ccccc2oc1=O [Dicumarol]	0.274
C[C@@H](O)[C@H]1C(=O)N2C(C(=O)O)=C(S[C@@H]3CN[C@H](CNS(N)(=O)=O)C3)[C@H](C)[C@H]12 [Doripenem]	-0.646
O=Cc1c2[nH]c3ccccc3c2cc2[nH]c3ccccc3c12 [6-Formylindolo [3,2-B] carbazole]	-0.343
CCCCC/C=C\C/C=C\C/C=C\CC1OC1CCCC(=O)O (centres undefined) [5,6-Epoxyeicosatrienoic acid]	0.524
OCCOCCN1CCN(C2=Nc3ccccc3Sc3ccccc32)CC1 [Quetiapine Fumarate]	0.149

SMILES	nuclear count per well
CC(=O)N(O)CCCCCNC(=O)CCC(=O)N(O)CCCCCNC(=O)CCC(=O)N(O)CCCCCN [Deferoxamine Mesylate]	0.635
CO[C@@]12[C@H](COC(N)=O)C3=C(C(=O)C(C)=C(N)C3=O)N1C[C@@H]1N[C@@H]12 [Mitomycin C from Streptomyces caespitosus]	0.712
NCCc1c[nH]cn1 [Histamine]	0.741
O=NN(CCCl)C(=O)NC1CCCCC1 [Lomustine]	-0.3
N[C@@H](CC(=O)N1CCn2c(nnc2C(F)(F)F)C1)Cc1cc(F)c(F)cc1F [Sitagliptin Phosphate]	-0.504
c1ccc2c(Cc3c[nH]c4ccccc34)c[nH]c2c1 [Diidolylmethane]	-0.0575
CC(=O)N[C@@H](CC(C)C)C(=O)N[C@@H](CC(C)C)C(=O)N[C@H](C=O)CCCNC(=N)N [Leupeptin]	-0.325
CC(=Cc1ccc(C(=O)O)cc1)c1ccc2c(c1)C(C)(C)CCC2(C)C	-0.374
Fc1ccc(CNc2ncnc3ccc(F)cc23)cc1 [Spautin-1]	0.362
CN1CC2c3ccccc3Oc3ccc(Cl)cc3C2C1 (centres undefined) [Asenapine Maleate]	-0.443
O=C(O)c1cccnc1 [Niacin (Known As Vitamin B3, Nicotinic Acid And Vitamin Pp)]	0.692
CN(Cc1ccc(C(C)(C)C)cc1)Cc1cccc2ccccc12	0.943
CC(C)(C)NCC(O)COc1cccc2c1CC(O)C(O)C2 (centres undefined) [Nadolol]	0.0514
NNC(=O)c1ccncc1 [Isoniazid]	-0.0369
Cc1[nH]c(=O)c(C#N)cc1-c1ccncc1 [Milrinone]	-0.183
C[C@]12C=CC(=O)N[C@@H]1CC[C@@H]1[C@@H]2CC[C@]2(C)[C@@H](C(=O)Nc3cc(C(F)(F)F)ccc3C(F)(F)F)CC[C@@H]12 [Dutasteride]	0.968
CCCC(CCC)C(=O)O [Valproic Acid]	-0.0612
Nc1nc(NC2CC2)c2ncn([C@H]3C=C[C@@H](CO)C3)c2n1 [Abacavir Sulfate]	-1.42
Cc1ccc(NC(=O)c2ccc(CN3CCN(C)CC3)cc2)cc1Nc1nccc(-c2cccnc2)n1 [Imatinib mesylate]	1.11

From the supplement of paper PMC9844399
